Experimental findings from PubChem BioAssay are described below.

Assay [1] deals with PRMT1 (protein arginine N-methyltransferase 1). The assay can be described thus: PRMT1 binders on small-molecule microarrays, primary screen, biochemical, small-molecule microarray, 635 nm fluorescence (AID 1088).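 Also: binding of Prmt1 protein to compounds spotted on small-molecule microarray slides.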 Conditions: small-molecule microarray binding, higher = more signal.
Assay [2] in a line: yeast growth modulation, basal conditions, primary screen, YJM789 clinical isolate, OD600, 24 h (AID 1089).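 Also: growth of clinical yeast isolate S. cerevisiae YJM 789 seeded 1000 cells per well; test concentration not given here.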 The settings on record: S. cerevisiae YJM789 growth, higher = more signal, called active from +8 up or from −8 down.
Assay [3] can be described thus: fission yeast growth modulation, primary screen, strain 972, OD600, 24 h, no modulator (AID 1090).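 Also: basal condition with compound alone and no growth modifier present; test concentration not given here.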 Conditions: S. pombe 972 growth, higher = more signal, called active from +8 up or from −8 down.
Assay [4] in a line: S. cerevisiae growth modulation with rapamycin, primary screen, strain BY4716, OD600, 96 h (AID 1091). Also: test concentration not given here. Conditions: higher = more signal, called active from +8 up or from −8 down.
Assay [5] addresses Torsin-1A-interacting protein 2 (Homo sapiens) (UniProt Q8NFQ8). The experiment in a line: LULL1 binders on small-molecule microarray, primary screen, cell lysate, human LULL1 lysate, 635/667 nm fluorescence (AID 1092).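 Also: probe is lysate of COS7 cells overexpressing human LULL1; score merges per-feature 667 nm fluorescence with signal-to-noise.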 Conditions: hLULL1 lysate binding, 635 nm fluorescence, higher = more signal.
A short description of assay [6]: E. coli growth modulation, two-sided OD650, primary screen, E. coli filamentation project, strain DRC41, 24 h (AID 1093).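 Also: MC1000 strain lacking acrAB efflux and sulA so SOS filamentation is blocked; test concentration not given here.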 Conditions: OD650, 24 h, higher = more signal, called active from +8 up or from −8 down.
Assay [7] can be described thus: small-molecule microarray binders of probe aLefty2, primary screen, biochemical, biotinylated probe, 635/667 nm fluorescence (AID 1094).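 Also: score merges spot fluorescence near 667 nm with spot signal-to-noise ratio.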 The settings on record: higher = more signal.
Assay [8] concerns Noggin (protein binding on small-molecule microarray). The experiment in a line: Noggin binders on small-molecule microarray, primary screen, biochemical, 635/667 nm fluorescence (AID 1095).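 Also: score merges 667 nm feature fluorescence with signal to noise over triplicate slides.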 Conditions: 635 nm fluorescence, higher = more signal.
Assay [9] concerns the target Neurogenic locus notch homolog protein 3 (Homo sapiens) (UniProt Q9UM47). The experiment in a line: NOTCH3 binders on small-molecule microarray, primary screen, biochemical, 635/667 nm fluorescence (AID 1096). Conditions: NOTCH3 binding, 635 nm fluorescence, higher = more signal.
Assay [10] can be described thus: small-molecule microarray binders of probe aEGFR, primary screen, biochemical, biotinylated probe, 635/667 nm fluorescence (AID 1097).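 Also: probe is a biotinylated anti-EGFR antibody binding compounds printed on slides; score combines fluorescence near 667 nm and signal to noise of each spot.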 Conditions: higher = more signal.
The test system of assay [11] is Plasmodium falciparum Sir2 (PF13_0152, Sir2A). The experiment in a line: pfSir2 binders on small-molecule microarrays, primary screen, biochemical, small-molecule microarray, 635 nm fluorescence (AID 1098).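 Also: score merges spot fluorescence intensity with its signal-to-noise ratio.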 The settings on record: small-molecule microarray binding, fluorescence 635 nm; higher = more signal.
The nature of assay [12]: small-molecule microarray binders of probe aDKK1, primary screen, biochemical, biotinylated probe, 635/667 nm fluorescence (AID 1099).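 Also: score merges 667nm spot fluorescence with signal to noise across triplicate slides; reference of the scale not given here.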 Conditions: higher = more signal.
Assay [13] in a line: small-molecule microarray binders of probe aCHRDL2, primary screen, biochemical, biotinylated probe, 635/667 nm fluorescence (AID 1100). The settings on record: higher = more signal.
Assay [14] can be described thus: splicing luciferase reporter signal modulators, primary screen, spliceosome inhibition project, cell-based, HEK293, splice +/- reporter (AID 1101).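 Also: HEK293 cells carrying a splicing-competent luciferase reporter gene; test concentration not given here.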 The settings on record: luminescence, 24 h, higher = more signal, called active from +8 up or from −8 down.
Assay [15] deals with Fibroblast growth factor 10 (Homo sapiens) (UniProt O15520). The assay can be described thus: FGF10 binders on small-molecule microarrays, primary screen, biochemical, small-molecule microarray, 635 nm fluorescence (AID 1102). Conditions: FGF10 binding, fluorescence 635 nm, higher = more signal.
Assay [16] has as its system glycogen synthase kinase-3 (GSK3A per assay name; protocol says GSK3B). The assay can be described thus: GSK3 binders on small-molecule microarrays, primary screen, biochemical, small-molecule microarray, 635 nm fluorescence, GSK3A (AID 1103). Also: the record names both GSK3A and GSK3B. The settings on record: small-molecule microarray binding, fluorescence 635 nm; higher = more signal.
Assay [17] concerns the target Epidermal growth factor receptor (Homo sapiens) (UniProt P00533). The assay can be described thus: EGFR binders on small-molecule microarrays, primary screen, biochemical, small-molecule microarray, 635 nm fluorescence (AID 1104).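 Also: score merges 667 nm emission intensity with spot signal to noise over triplicate slides.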 The settings on record: EGFR binding, higher = more signal.
Assay [18] addresses Follistatin-related protein 3 (Homo sapiens) (UniProt O95633). The assay can be described thus: FSTL3 binders on small-molecule microarrays, primary screen, biochemical, small-molecule microarray, 635 nm fluorescence (AID 1105).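 Also: score merges emission near 667 nm and signal to noise per printed spot across three slides.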 Conditions: FSTL3 binding, higher = more signal.
Assay [19] deals with Dickkopf-related protein 1 (Homo sapiens) (UniProt O94907). The assay can be described thus: DKK1 binders on small-molecule microarrays, primary screen, biochemical, small-molecule microarray, 635 nm fluorescence scan (AID 1106).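 Also: score merges emission near 667 nm with signal to noise over three replicate slides.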 The settings on record: DKK1 binding, higher = more signal.
Assay [20] relates to Inhibin beta A chain (activin A). The assay can be described thus: INHBA (activin A) binders on microarrays, primary screen, biochemical, small-molecule microarray, 635 nm fluorescence scan (AID 1107).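 Also: mouse activin A protein probed at 4.33 µg/mL on printed slides; score merges bound-protein fluorescence near 667 nm with spot signal-to-noise.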 Conditions: small-molecule microarray binding, higher = more signal.

The source made the active and inactive calls.

Sequence of Dickkopf-related protein 1 (Homo sapiens) (O94907 whole entry, looked up): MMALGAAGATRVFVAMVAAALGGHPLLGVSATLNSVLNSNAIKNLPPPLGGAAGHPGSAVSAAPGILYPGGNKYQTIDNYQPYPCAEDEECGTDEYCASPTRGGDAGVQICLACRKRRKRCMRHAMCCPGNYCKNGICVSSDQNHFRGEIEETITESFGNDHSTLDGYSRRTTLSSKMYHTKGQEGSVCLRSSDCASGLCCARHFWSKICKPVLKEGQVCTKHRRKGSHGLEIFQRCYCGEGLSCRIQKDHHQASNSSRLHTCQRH
Sequence of Follistatin-related protein 3 (Homo sapiens) (O95633 whole entry, looked up): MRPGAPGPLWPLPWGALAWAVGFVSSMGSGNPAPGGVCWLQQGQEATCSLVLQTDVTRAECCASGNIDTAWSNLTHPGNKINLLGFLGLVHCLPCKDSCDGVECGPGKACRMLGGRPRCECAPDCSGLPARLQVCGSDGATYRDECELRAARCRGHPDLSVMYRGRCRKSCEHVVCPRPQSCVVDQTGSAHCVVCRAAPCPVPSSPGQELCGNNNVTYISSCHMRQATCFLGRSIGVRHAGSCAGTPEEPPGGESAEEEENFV
Sequence of Fibroblast growth factor 10 (Homo sapiens) (O15520 whole entry, looked up): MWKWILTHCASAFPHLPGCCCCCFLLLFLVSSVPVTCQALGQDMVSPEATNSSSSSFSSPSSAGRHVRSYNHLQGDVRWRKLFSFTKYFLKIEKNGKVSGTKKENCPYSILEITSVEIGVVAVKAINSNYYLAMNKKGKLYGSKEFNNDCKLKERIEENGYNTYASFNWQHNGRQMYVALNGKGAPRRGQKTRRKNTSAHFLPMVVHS
Sequence of Epidermal growth factor receptor (Homo sapiens) (P00533 whole entry, looked up): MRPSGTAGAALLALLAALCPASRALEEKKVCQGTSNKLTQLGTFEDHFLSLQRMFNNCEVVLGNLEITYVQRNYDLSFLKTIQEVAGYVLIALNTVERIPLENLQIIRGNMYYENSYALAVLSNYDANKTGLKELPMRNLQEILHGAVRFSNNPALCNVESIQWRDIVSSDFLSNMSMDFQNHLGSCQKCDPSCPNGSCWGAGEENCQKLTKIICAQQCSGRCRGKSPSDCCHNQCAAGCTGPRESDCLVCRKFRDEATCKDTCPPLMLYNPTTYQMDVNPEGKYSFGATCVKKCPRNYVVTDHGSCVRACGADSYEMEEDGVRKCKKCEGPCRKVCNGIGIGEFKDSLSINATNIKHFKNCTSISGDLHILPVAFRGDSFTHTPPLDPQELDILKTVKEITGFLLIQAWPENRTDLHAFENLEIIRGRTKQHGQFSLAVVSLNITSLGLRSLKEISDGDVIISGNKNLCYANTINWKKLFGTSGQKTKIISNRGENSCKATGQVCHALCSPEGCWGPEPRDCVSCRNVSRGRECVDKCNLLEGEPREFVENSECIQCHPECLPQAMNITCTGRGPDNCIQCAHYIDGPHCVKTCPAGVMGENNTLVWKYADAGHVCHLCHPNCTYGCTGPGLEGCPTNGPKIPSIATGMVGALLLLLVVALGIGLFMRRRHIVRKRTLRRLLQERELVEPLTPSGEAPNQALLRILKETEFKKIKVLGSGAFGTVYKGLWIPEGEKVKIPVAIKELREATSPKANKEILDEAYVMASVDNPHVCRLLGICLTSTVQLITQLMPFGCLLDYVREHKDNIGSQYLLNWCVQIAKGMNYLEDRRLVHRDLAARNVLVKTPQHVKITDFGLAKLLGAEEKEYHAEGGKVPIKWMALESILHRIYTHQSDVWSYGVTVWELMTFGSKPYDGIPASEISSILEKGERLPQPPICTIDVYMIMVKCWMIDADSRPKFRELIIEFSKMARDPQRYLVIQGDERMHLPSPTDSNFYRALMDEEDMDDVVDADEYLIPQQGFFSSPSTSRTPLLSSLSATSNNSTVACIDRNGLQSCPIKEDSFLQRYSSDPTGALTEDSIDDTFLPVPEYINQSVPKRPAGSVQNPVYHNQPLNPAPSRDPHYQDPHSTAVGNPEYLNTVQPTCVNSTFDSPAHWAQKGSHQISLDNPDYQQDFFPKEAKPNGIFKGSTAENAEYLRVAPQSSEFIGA
Sequence of Torsin-1A-interacting protein 2 (Homo sapiens) (Q8NFQ8 whole entry, looked up): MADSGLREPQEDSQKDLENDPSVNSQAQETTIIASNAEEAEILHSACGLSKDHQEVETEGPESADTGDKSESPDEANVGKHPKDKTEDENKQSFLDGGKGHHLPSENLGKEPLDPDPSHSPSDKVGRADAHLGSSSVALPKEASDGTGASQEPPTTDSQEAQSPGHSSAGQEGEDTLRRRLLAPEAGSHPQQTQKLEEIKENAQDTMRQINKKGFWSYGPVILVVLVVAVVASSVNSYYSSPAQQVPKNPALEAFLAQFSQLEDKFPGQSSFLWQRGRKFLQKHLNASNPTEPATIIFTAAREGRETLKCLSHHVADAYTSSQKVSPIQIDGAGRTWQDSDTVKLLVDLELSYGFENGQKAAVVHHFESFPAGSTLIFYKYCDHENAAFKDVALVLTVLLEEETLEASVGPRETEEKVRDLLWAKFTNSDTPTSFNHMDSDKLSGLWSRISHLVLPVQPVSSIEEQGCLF
Sequence of Neurogenic locus notch homolog protein 3 (Homo sapiens) (Q9UM47 whole entry, looked up): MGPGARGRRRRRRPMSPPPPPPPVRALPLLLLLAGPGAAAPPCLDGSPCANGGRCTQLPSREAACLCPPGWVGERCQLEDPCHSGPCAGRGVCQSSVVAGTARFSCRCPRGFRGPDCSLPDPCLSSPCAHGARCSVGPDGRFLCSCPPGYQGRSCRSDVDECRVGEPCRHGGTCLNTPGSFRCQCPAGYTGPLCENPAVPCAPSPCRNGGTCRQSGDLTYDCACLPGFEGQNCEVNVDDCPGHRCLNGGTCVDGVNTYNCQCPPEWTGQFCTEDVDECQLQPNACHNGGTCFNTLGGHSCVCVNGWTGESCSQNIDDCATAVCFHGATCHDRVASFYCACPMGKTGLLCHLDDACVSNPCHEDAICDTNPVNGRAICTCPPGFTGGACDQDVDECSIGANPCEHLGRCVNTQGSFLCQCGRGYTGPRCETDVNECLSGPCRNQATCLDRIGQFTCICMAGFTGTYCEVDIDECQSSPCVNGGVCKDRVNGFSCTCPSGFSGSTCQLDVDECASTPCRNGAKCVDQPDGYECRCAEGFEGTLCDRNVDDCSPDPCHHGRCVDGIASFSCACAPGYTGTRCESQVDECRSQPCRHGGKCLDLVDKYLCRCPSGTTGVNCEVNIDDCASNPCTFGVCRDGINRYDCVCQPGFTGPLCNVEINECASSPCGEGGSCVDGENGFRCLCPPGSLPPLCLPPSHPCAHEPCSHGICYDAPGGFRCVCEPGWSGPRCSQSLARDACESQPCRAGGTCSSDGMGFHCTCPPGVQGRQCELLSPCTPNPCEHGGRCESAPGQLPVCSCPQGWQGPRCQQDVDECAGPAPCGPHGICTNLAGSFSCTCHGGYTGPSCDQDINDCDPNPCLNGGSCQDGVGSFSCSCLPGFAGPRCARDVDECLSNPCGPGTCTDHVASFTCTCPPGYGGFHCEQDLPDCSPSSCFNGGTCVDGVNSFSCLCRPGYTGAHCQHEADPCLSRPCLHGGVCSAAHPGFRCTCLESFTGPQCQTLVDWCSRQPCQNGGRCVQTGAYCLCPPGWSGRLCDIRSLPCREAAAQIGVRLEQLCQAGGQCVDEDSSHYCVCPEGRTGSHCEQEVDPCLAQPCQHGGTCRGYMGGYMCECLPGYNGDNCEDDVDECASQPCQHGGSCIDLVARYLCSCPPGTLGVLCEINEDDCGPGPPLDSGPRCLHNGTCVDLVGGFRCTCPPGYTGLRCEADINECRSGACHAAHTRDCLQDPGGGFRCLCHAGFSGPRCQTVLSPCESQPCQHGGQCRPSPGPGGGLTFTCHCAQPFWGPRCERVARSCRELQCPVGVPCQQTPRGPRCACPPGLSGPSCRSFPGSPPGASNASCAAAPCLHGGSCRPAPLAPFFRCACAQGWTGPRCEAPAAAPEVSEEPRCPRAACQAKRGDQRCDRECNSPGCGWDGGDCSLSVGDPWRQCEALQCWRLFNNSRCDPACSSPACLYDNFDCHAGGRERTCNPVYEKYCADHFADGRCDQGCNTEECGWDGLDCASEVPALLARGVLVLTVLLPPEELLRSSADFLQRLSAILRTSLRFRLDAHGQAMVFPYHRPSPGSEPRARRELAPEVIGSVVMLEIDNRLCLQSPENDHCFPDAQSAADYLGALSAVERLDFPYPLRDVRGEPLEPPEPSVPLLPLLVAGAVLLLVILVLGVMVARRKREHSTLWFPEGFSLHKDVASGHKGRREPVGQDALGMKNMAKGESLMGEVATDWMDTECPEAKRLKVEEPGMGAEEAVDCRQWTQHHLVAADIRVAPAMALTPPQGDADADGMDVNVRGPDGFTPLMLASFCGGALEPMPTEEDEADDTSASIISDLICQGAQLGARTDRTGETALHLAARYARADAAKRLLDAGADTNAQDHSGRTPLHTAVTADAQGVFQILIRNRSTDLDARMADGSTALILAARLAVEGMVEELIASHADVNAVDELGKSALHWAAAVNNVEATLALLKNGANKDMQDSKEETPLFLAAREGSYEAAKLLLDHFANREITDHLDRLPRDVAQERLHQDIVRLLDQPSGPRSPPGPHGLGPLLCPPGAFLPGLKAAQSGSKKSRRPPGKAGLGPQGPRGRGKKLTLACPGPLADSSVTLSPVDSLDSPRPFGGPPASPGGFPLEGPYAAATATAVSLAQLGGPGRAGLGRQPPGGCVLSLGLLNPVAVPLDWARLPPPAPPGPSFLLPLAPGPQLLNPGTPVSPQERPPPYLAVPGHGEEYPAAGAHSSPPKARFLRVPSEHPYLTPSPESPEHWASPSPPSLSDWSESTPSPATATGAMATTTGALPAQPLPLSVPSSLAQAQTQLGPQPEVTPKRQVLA

In the case of `CN1C(=O)C2C(C1=O)C1C=C(c3ccc(CO)cc3)C2C(C2CC2)N1Cc1sc2ccccc2c1Cl` (stereo not given), the composite z-score in [1] was determined as 1.55; in assay [5] it was 3.33; in [7] it was 0.252; in assay [8] it was 0.411; in assay [9] it was 1.03; in assay [10], 0.0651. For the same molecule, the composite z-score in assay [11] is 0.924; in [12], -0.197; in [13] it was 0.82; in [15], 1.25; in assay [16], 1.33; in [17], 0.291. The composite z-score in [18] is 0.989; in assay [19], 0.473; in assay [20], 0.74. Besides, the z-score was 0.654 (inactive) in assay [2]; -3 (inactive) in [3]; 1.42 (inactive) in assay [4]; 0.204 (inactive) in assay [6]; 0.254 (inactive) in assay [14].

Consider `CC(C)N1C(=O)c2ccccc2[C@](C)(C(=O)NCCCN(C)C)[C@@H]1c1ccc(CO)cc1`, for which the composite z-score in assay [1] is -0.109; in [5], 2.41; in assay [7] it was 0.0071; in assay [8] it was -0.818; in assay [9], -1.28; in [10], -0.22. In addition, the composite z-score was 0.928 in assay [11]; 0.466 in [12]; 0.665 in assay [13]; -0.543 in [15]; 1.4 in assay [16]; -0.968 in [17]. For the same molecule, the composite z-score in assay [18] was -0.749; in assay [19], -1.78; in [20] it was 0.814. Also, the z-score in [2] was -0.763 (inactive); in assay [3], -1.26 (inactive); in assay [4], -1.36 (inactive); in assay [6], 0.0321 (inactive); in assay [14], -0.297 (inactive).

`O=C1OCC=C[C@H]2OC34C=CCN(Cc5ccccc5)C(=O)[C@H]3N(CCCO)C(=O)[C@@H]4[C@@H]12` (stereo not given in full): the composite z-score is 0.733 in assay [1]; 3.71 in assay [5]; 0.694 in assay [7]; 0.319 in [8]; 0.288 in assay [9]; -0.0703 in assay [10]. Moreover, the composite z-score in [11] was 0.995; in assay [12] it was 1.16; in assay [13], 0.907; in [15], 0.0676; in assay [16], 0.301; in [17], -0.692. Moreover, the composite z-score in [18] is 0.37; in assay [19], -0.896; in assay [20], 1.22. The z-score is 0.393 (inactive) in assay [2]; -0.885 (inactive) in assay [3]; -0.38 (inactive) in assay [4]; 2.76 (inactive) in assay [6]; -0.589 (inactive) in assay [14].

As for `COc1ccc([Si](C)(C)[C@H]2[C@H](CCO)O[C@@]3(C(=O)N(Cc4ccccc4)c4ccc(N5C(=O)COc6ccccc65)cc43)[C@@H]2C)cc1`, the composite z-score in assay [1] is -0.171; in [5], 1.14; in [7], 0.0365; in assay [8], 0.177; in assay [9] it was 0.246; in assay [10], -0.126. The composite z-score in [11] was 1.12; in assay [12], 0.0649; in [13] it was 0.521; in assay [15] it was 0.305; in assay [16] it was -0.965; in assay [17], -0.5. In addition, the composite z-score in assay [18] is -0.207; in assay [19], -0.214; in assay [20] it was 0.241. Moreover, the z-score in assay [2] is 0.773 (inactive); in assay [3], -0.494 (inactive); in [4], 5.54 (inactive); in [6], 1.45 (inactive); in assay [14] it was -1.56 (inactive).

As for `COC(=O)C(CC#Cc1ccc2c(c1)[C@]1(C(=O)N2)[C@H](C(=O)N2CCCCCCC2)[C@H]2C(=O)O[C@H](c3ccccc3)[C@H](c3ccccc3)N2[C@@H]1c1ccccc1OCCO)C(=O)OC`, the composite z-score in [1] came to 1.54; in [5], 5.3; in assay [7], 1.89; in [8], 2.44; in assay [9], 1.02; in [10] it was 1.46. For the same molecule, the composite z-score in assay [11] came to 2.14; in assay [12] it was 3.1; in assay [13] it was 1.75; in assay [15], 1.47; in assay [16], 1.47; in assay [17], 1.96. Further, the composite z-score came to 1.73 in assay [18], 2.58 in assay [19] and 1.79 in assay [20]. The z-score in [2] is 0.293 (inactive); in assay [3], -0.97 (inactive); in [4], 0.172 (inactive); in [6] it was -0.823 (inactive); in assay [14], 0.13 (inactive).
